Values joined by “and” are separate entries in the source; they are usually repeats but may differ in a detail not shown here. Equal values may be shown once. Records with an inconclusive call do not appear. A call without a number means that no potency is given here. Active and inactive are the calls of the source. Unless noted, calls follow the shape of the dose curve; as a rule, active = well fitted curve in the direction sought with a large enough effect; inconclusive = small, poorly fitted or top-dose-only effect, or another doubt; inactive = no such curve, though single readings can be large; an effect the other way counts as inactive or inconclusive.
Legend:
[1] = qHTS Assay for Lipid Storage Modulators (AID 1519; calls by dose curve); conditions: Drosophila S3 cells, BODIPY lipid droplet/cell ratio, laser cytometry, cells loaded with oleic acid; for activity change, negative = inhibition: at 57.5 µM (top of the series)
Summary of the method: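 Cells seeded at 5,000 per well were treated with compounds over a concentration series and loaded with oleic acid (400 uM, as added). Lipid droplet fluorescence (488 nm excitation, 500-530 nm channel) was read by laser-scanning cytometry and normalized to 20 uM Triacsin C.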

[2] = target: DNA repair nuclease/redox regulator APEX1 (Homo sapiens) (UniProt P27695); assay: qHTS Validation Assay for Inhibitors of the Human Apurinic/apyrimidinic Endonuclease 1 (APE1) (AID 1705; also: potency is read from the fitted curve at half-maximal effect;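 as to activity change, negative = inhibition: TAMRA fluorescence gain over two minutes as APE1 cuts a quenched THF abasic duplex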)
Summary of the method: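 Endonuclease activity of human APE1 is followed as dequenching when the enzyme incises a tetrahydrofuran abasic site in a short duplex labelled 5'-TAMRA/3'-BHQ-2 (50 nM final), after 15 min enzyme–compound preincubation at room temperature.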

[3] = target: Alpha-galactosidase A (Homo sapiens) (UniProt P06280); assay: Counterscreen for Glucocerebrosidase Inhibitors: qHTS Assay for Human alpha-Galactosidase at pH 4.5 (AID 992)
Summary of the method: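 Quantitative HTS: compounds tested from 0.7 nM up to 77 uM against 2 nM enzyme with 80 uM 4-MU alpha-D-galactopyranoside. The 20 min room-temperature reaction is stopped with 1M NaOH/1M glycine, pH 10.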

[4] = target: alpha-glucosidase (Oryza sativa, rice) (UniProt Q653V4); assay: Counterscreen for Glucocerebrosidase Inhibitors: qHTS Assay for Rice alpha-Glucosidase at pH 5.0 (AID 997)
Summary of the method: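 Rice alpha-glucosidase (4 nM final) with 400 uM 4-methylumbelliferyl-alpha-D-glucopyranoside in citrate buffer pH 5.0, 20 min at room temperature, stopped at pH 10; fluorescence 365/440 nm, compounds 0.7 nM–77 uM, AC50 from Hill fits.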

[5] = Cell Viability - LYMP1-002 - Assay at 24 hr (AID 993)
Summary of the method: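 Human lymphoblastoid LYMP1-002 cells, 2500/well in complete medium, were treated with compounds for 24 h at 37 C; intracellular ATP was read by CellTiter-Glo luminescence. AC50 values came from Hill-equation fits of qHTS concentration-response data.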

[6] = Cell Viability - LYMP2-020 (AID 986); also: nearly all actives have a fitted effect of over 55% in size
Summary of the method: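 Human lymphoblastoid cells, 2500/well, were pre-incubated 5 hr at 37 C, then exposed to compounds for 24 hr at 37 C in complete medium. Intracellular ATP was read by CellTiter-Glo luminescence, and AC50 was derived by Hill fitting of concentration-response data.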

[7] = Cell Viability - LYMP2-022 (AID 987); also: nearly all actives have a fitted effect of over 55% in size
Summary of the method: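 Human lymphoblastoid cells, 2500/well, preincubated 5 hr at 37 C, then exposed to compounds over a concentration range for 24 hr at 37 C in complete medium. Viability read as intracellular ATP by CellTiter-Glo luminescence after 30 min at room temperature; AC50 from Hill fits.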

[8] = Cell Viability - LYMP2-024 (AID 988); also: nearly all actives have a fitted effect of over 60% in size
Summary of the method: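 Human lymphoblastoid cells (2500/well) in complete medium were preincubated 5 hr at 37 C, then exposed to compounds for 24 hr at 37 C. Intracellular ATP was read by CellTiter-Glo luminescence; AC50 from Hill-equation fits of concentration-response data.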

[9] = Cell Viability - LYMP2-026 (AID 989); also: nearly all actives have a fitted effect of over 50% in size
Summary of the method: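 Human lymphoblastoid cells (2500/well) in complete medium were preincubated 5 hr at 37 C, then exposed to compounds for 24 hr at 37 C. Cellular ATP was read by CellTiter-Glo luminescence; AC50 from Hill-equation fits of concentration-response data.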

[10] = measured here: cell count channel max response
[11] = measured here: lipid channel max response

DNA repair nuclease/redox regulator APEX1 (Homo sapiens), sequence (P27695 whole entry, looked up): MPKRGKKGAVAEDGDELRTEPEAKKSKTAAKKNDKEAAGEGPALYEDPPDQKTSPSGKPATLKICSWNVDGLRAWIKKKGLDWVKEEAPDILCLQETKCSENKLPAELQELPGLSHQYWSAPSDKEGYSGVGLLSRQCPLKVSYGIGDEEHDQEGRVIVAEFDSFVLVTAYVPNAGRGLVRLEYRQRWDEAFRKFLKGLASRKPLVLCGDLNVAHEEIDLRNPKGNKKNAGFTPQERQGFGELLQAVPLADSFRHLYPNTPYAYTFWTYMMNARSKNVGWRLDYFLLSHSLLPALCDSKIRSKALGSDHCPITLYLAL
Alpha-galactosidase A (Homo sapiens), sequence (P06280 whole entry, looked up): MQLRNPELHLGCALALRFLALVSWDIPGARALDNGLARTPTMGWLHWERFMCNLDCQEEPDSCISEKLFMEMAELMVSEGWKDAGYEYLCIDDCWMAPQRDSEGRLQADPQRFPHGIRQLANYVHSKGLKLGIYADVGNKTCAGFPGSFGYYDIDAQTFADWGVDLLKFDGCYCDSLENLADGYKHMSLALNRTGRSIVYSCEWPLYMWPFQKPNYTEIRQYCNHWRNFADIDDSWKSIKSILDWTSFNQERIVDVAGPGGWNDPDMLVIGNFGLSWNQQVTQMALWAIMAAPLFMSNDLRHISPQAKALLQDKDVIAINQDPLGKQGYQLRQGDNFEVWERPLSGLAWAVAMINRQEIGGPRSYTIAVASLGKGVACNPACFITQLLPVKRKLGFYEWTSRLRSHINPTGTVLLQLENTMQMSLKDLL

For `CCCCCCCCCCCCCCCCCC(=O)NCC(COP(=O)([O-])OCC[N+](C)(C)C)OCC` (configuration not stated), the activity change, negative = inhibition [1] was -1.69% (inactive), the max response [1, 10] was 15.1% and the max response [1, 11] was 12.1%. The Potency [2] was “inactive”.
For `CCCCCCCC/C=C\CCCCCCCC(=O)NCCO`, the outcome [3] was “inactive”, the outcome [4] was “inactive” and the activity change, negative = inhibition [1] was 1.41% (inactive). For the same compound, the max response [1, 10] was 18.9% and the max response [1, 11] was 20.6%.
With `NCCCS(=O)(=O)O` the outcome [3] was “inactive”, the outcome [4] was “inactive” and the activity change, negative = inhibition [1] was 4.47% (inactive). For the same compound, the max response [1, 10] was 17.3%, the max response [1, 11] was 22.8% and the Potency [2] was “inactive”.
With `Oc1cc(O)cc(/C=C/c2ccc(O)c(O)c2)c1` the Potency [2] was “inactive”.
With `CCCCCC(O)c1cccc(OCc2ccc3ccccc3n2)c1` (configuration not stated) the Potency [2] was “inactive”.
With `S=C(S)OC1CC2CC1C1CCCC21` (configuration not stated) the activity change, negative = inhibition [1] was -2.21% (inactive), the max response [1, 10] was -18.8% and the max response [1, 11] was -14.9%. The Potency [2] was “inactive”.
With `O=C(Nc1cccc(C(=O)Nc2ccc(S(=O)(=O)O)c3cc(S(=O)(=O)O)cc(S(=O)(=O)O)c23)c1)Nc1cccc(C(=O)Nc2ccc(S(=O)(=O)O)c3cc(S(=O)(=O)O)cc(S(=O)(=O)O)c23)c1` the outcome [3] was “inactive”, the outcome [4] was “inactive” and the activity change, negative = inhibition [1] was 2.61% (inactive). The max response [1, 10] was -8.67%, the max response [1, 11] was -6.27% and the Potency [2] was 10 µM (active).
With `CC(C)(C)c1ccc(S(=O)(=O)/C=C/C#N)cc1` the Potency [2] was “inactive”.
With `O=c1[nH]c2cc(Cl)c(Cl)cc2[nH]c1=O` the outcome [3] was “inactive”, the outcome [4] was “inactive” and the activity change, negative = inhibition [1] was -0.911% (inactive). For the same compound, the max response [1, 10] was -49.2%, the max response [1, 11] was -51.3% and the Potency [2] was “inactive”.
In the case of `O=C(c1cc(O)c(O)c([N+](=O)[O-])c1)c1ccccc1F`, the outcome [3] is reported as “inactive”, the outcome [4] is reported as “inactive” and the activity change, negative = inhibition [1] is reported as -2.67% (inactive). For the same compound, the max response [1, 10] was -12%, the max response [1, 11] was -15.8% and the Potency [2] was “inactive”.
With `Nc1ccn([C@@H]2O[C@H](CO)[C@@H](O)[C@@H]2O)c(=O)n1` the Potency [2] was “inactive”.
In the case of `Oc1cc2c(cc1O)CN(C(=S)NCCc1ccc(Cl)cc1)CCC2`, the outcome [3] is reported as “inactive”, the outcome [4] is reported as “inactive” and the Potency [2] is reported as “inactive”.
For `COc1cc(NC(C)CCCN)c2ncccc2c1` (configuration not stated), the activity change, negative = inhibition [1] was 7.1% (inactive), the max response [1, 10] was 14.8% and the max response [1, 11] was 28.1%.
For `Oc1ccccc1O`, the outcome [3] was “inactive”, the Potency [5] was “inactive” and the outcome [4] was “inactive”. The activity change, negative = inhibition [1] was -4.75% (inactive), the max response [1, 10] was -20.2% and the max response [1, 11] was -25.6%.
With `N[C@@H](CC(=O)O)C(=O)O` the outcome [3] was “inactive”, the outcome [4] was “inactive” and the activity change, negative = inhibition [1] was 4.62% (inactive) and -0.577% (inactive). The max response [1, 10] was -7.93% and 52.8%, the max response [1, 11] was -3.65% and 51.4% and the Potency [2] was “inactive”.
In the case of `O=S(=O)(c1cccc2c(I)cccc12)N1CCCNCC1`, the outcome [3] is reported as “inactive”, the outcome [4] is reported as “inactive” and the activity change, negative = inhibition [1] is reported as 1.19% (inactive). For the same compound, the max response [1, 10] was -8.25%, the max response [1, 11] was -5.07% and the Potency [2] was “inactive”.
For `S=c1[nH]c2ccccc2s1`, the Potency [6] was “inactive”, the Potency [7] was “inactive” and the Potency [8] was “inactive”. The Potency [9] was “inactive”, the Potency [5] was “inactive” and the activity change, negative = inhibition [1] was 12% (inactive). It also gave a max response [1, 10] of 14.4% and a max response [1, 11] of 29.5%.
For `CCCCCCCCCCCCCCCCCCNC(=O)OCC(COP(=O)([O-])OCC[n+]1ccsc1)OC` (configuration not stated), the activity change, negative = inhibition [1] was 0.643% (inactive), the max response [1, 10] was -16.2% and the max response [1, 11] was -15%. The Potency [2] was “inactive”.
In the case of `O=C1O/C(=C/Br)CCC1c1cccc2ccccc12` (configuration not stated), the Potency [2] is reported as “inactive”.
In the case of `O=C1C(SCCO)=C(SCCO)C(=O)c2ccccc21`, the outcome [3] is reported as “inactive”, the outcome [4] is reported as “inactive” and the Potency [2] is reported as “inactive”.
In the case of `CC12C(=O)OC(=O)C1(C)C1CCC2O1` (configuration not stated), the Potency [2] is reported as “inactive”.

From PubChem BioAssay (NCATS)
